Experiment [1] in a line: ACEA_AR_agonist_AUC_viability: ACEA Biosciences xCELLigence Real-Time Cell Analysis on Androgen Receptor Agonism for Viability (AID 2283775).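 On AC50: viability read 80 hours after compound addition.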 An outline of the steps:
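22Rv1 cells; impedance growth kinetics; 8-pt 1:4 dilutions from 100 uM top final, ≤0.5% DMSO; n = 2; 80 h read; AUC viability, loss-of-signal vs DMSO.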

Experiment [2] in a line: ACEA_AR_antagonist_AUC_viability: ACEA Biosciences xCELLigence Real-Time Cell Analysis on Androgen Receptor Antagonism for Viability (AID 2283776).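 Further: 22Rv1 human prostate cancer cells growing on impedance electrode plates; hits lower the growth signal relative to DMSO meaning cytotoxicity.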 An outline of the steps:
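Impedance read-out (RT-CES): area under growth curve at 80 h post-dose, loss of signal scored vs DMSO baseline. 22Rv1 cells; 8-pt 1:4 series, top 100 uM final, ≤0.5% DMSO; biological duplicate.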

A short description of experiment [3]: ACEA_ER_AUC_viability: ACEA Biosciences xCELLigence Real-Time Cell Analysis on Estrogen Receptor Agonism for Viability (AID 2283782).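 Further: hit means loss of impedance signal meaning reduced cell growth or viability.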 The essentials: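 Continuous-exposure impedance cell analysis uses T-47D cells in charcoal-stripped serum, eight 1:4 dilutions topping at 100 uM final, biological duplicate. Area under the growth curve at 80 h is fitted against DMSO baseline.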

Experiment [4] concerns the target zebrafish Estrogen Receptor (ESR1), esr1 (gene 259252) (UniProt P57717). The experiment can be described thus: ATG_zfER1_XSP1: Attagene TRANS-FACTORIAL Multi-Species (XSP1) HepG2 Assay for zebrafish Estrogen Receptor (ESR1) (AID 2283772). The essentials: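 Reporter mRNA induction, gauged via RT-PCR/capillary electrophoresis fluorescence relative to DMSO controls, in HepG2 cells transiently carrying GAL4-UAS reporter units; 24 h dosing.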

For experiment [5], the system named is frog Estrogen Receptor (ESR2), gene 100174814. The experiment can be described thus: ATG_frER2_XSP1: Attagene TRANS-FACTORIAL Multi-Species (XSP1) HepG2 Assay for frog Estrogen Receptor (ESR2) (AID 2283774). An outline of the steps: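 Multiplexed TRANS-format reporter assay in human hepatoma HepG2: chimeric nuclear receptor-Gal4 activity reported as mRNA induction at 24 h, detected by fluorescent RT-PCR products on capillary electrophoresis and fitted upward from DMSO baseline.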

Experiment [6] concerns frog Estrogen Receptor (ESR1), gene 398734. The experiment can be described thus: ATG_frER1_XSP1: Attagene TRANS-FACTORIAL Multi-Species (XSP1) HepG2 Assay for frog Estrogen Receptor (ESR1) (AID 2283777). An outline of the steps: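 After transient transfection and 24 h compound treatment, total RNA from HepG2 cells was reverse-transcribed, amplified, FAM-labeled and resolved by capillary electrophoresis. Signal increases were fitted against DMSO controls.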

The test system of experiment [7] is zebrafish Estrogen Receptor (ESR2A), gene 317734. The experiment can be described thus: ATG_zfER2a_XSP1: Attagene TRANS-FACTORIAL Multi-Species (XSP1) HepG2 Assay for zebrafish Estrogen Receptor (ESR2A) (AID 2283778). An outline of the steps: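 Gain-of-signal reporter transcription readout from GAL4-UAS units in transiently transfected HepG2 cells, 24 h exposure, 3 nM 6-alpha-fluorotestosterone co-present. Detection by RT-PCR with capillary electrophoresis fluorescence.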

The target in experiment [8] is chicken Estrogen Receptor (ESR1), ESR1 (gene 396099) (UniProt P06212). The experiment can be described thus: ATG_chERa_XSP1: Attagene TRANS-FACTORIAL Multi-Species (XSP1) HepG2 Assay for chicken Estrogen Receptor (ESR1) (AID 2283779). The essentials: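 Gain-of-signal reporter transcription, relative to DMSO, was scored in transiently transfected HepG2 cells after a 24 h dose. Fluorescence intensity of amplified, digested reporter cDNA fragments served as the endpoint.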
chicken Estrogen Receptor (ESR1), ESR1 (gene 396099), sequence (P06212 whole entry, looked up, the tested form may be a part): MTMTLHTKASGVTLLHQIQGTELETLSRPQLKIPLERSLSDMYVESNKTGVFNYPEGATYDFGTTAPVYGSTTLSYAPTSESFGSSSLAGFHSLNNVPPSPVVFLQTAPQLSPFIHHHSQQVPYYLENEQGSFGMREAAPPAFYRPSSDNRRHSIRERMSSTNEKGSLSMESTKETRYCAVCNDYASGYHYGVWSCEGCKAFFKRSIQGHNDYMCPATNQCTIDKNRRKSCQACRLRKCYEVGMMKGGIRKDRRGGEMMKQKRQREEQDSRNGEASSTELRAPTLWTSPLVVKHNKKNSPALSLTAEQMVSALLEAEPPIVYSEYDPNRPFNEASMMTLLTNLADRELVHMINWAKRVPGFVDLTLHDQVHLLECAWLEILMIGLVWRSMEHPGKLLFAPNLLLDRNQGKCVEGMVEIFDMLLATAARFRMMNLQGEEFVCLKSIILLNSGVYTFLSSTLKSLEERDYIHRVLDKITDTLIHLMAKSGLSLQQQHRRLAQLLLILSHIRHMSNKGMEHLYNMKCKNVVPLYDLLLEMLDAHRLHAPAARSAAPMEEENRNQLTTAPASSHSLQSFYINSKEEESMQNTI

Experiment [9] addresses Estrogen receptor (Homo sapiens) (UniProt P03372). The experiment can be described thus: ATG_hERa_XSP1: Attagene TRANS-FACTORIAL Multi-Species (XSP1) HepG2 Assay for human Estrogen Receptor (ESR1) (AID 2283780). An outline of the steps:
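Reporter transcripts from multiplexed GAL4-UAS units driven by NR-Gal4 chimeras in transiently transfected HepG2 were measured by RT-PCR with capillary electrophoresis 24 h post-dose, with 3 nM 6-alpha-fluorotestosterone present; gain-of-signal relative to DMSO.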

The test system of experiment [10] is turtle Estrogen Receptor (ESR1), gene 101933533. The experiment can be described thus: ATG_trERa_XSP1: Attagene TRANS-FACTORIAL Multi-Species (XSP1) HepG2 Assay for turtle Estrogen Receptor (ESR1) (AID 2283781). An outline of the steps: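 Cell-based chimeric NR-Gal4 transactivation; HepG2; 24 h dosing; mRNA reporter detected by RT-PCR and capillary electrophoresis fluorescence.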

In experiment [11] the target is AR (gene 367) (UniProt P10275). The experiment can be described thus: ACEA_AR_agonist_80hr: ACEA Biosciences xCELLigence Real-Time Cell Analysis on Androgen Receptor Agonism for Proliferation (AID 2283783).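 Further: hits increase impedance growth signal above DMSO baseline.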 The essentials: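 Real-time cell-growth kinetics were recorded by electrode impedance in 22Rv1 cells exposed to test chemicals up to 100 uM final; the 80 h timepoint served as the readout, fitted upward relative to DMSO controls, in biological duplicate.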
AR (gene 367), sequence (P10275 whole entry, looked up): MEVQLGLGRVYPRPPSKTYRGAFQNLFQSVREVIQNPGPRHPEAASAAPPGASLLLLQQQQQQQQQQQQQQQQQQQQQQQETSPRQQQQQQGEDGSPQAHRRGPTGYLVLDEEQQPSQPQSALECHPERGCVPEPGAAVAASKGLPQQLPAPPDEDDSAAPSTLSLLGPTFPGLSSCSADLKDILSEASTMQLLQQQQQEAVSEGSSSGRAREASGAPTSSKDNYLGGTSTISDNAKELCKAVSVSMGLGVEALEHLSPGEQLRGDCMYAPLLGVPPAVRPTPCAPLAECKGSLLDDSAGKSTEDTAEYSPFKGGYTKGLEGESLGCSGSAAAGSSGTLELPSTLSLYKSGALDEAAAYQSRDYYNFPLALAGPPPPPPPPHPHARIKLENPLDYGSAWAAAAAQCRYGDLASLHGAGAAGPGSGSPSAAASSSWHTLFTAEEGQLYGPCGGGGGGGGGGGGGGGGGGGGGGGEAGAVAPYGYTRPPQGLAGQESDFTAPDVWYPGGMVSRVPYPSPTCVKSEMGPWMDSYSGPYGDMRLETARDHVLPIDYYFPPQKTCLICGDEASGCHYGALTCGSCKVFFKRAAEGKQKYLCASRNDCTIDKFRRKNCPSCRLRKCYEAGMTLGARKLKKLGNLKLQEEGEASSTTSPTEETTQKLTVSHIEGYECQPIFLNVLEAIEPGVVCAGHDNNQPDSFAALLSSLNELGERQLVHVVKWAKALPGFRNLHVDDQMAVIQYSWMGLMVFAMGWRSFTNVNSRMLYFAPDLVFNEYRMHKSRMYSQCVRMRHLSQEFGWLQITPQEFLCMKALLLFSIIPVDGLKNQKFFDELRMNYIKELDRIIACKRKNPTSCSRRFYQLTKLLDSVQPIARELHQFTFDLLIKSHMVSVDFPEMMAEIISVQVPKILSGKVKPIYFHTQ

The nature of experiment [12]: STM_H9_NormalizedViability: Cytotoxicity Assessment at 120 hours in the Stemina devTOX quickPredict H9 human embryonic stem cell (hESC)-based Assay (AID 2283784). The essentials: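 Viability endpoint: background-corrected CellTiter-Fluor RFU expressed relative to the 0.1% DMSO mean on each plate. Undifferentiated H9 cells were treated with daily re-dosing and media change, and loss of signal was fitted.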

The target in experiment [13] is AR (gene 367) (UniProt P10275). The experiment can be described thus: ACEA_AR_antagonist_80hr: ACEA Biosciences xCELLigence Real-Time Cell Analysis on Androgen Receptor Antagonism for Proliferation (AID 2283787).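 Further: 22Rv1 human prostate cancer cells with growth followed by electrical impedance; hits lower the impedance growth signal relative to DMSO.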 An outline of the steps:
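Using 22Rv1 cells held in assay medium, we dosed compounds (100 uM maximum final, 1:4 serial, eight points, 0.5% DMSO at top) and recorded cell-electrode impedance; the 80 hr timepoint was analyzed against DMSO.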

The target of experiment [14] is Estrogen receptor beta (Homo sapiens) (UniProt Q92731). The experiment can be described thus: ATG_hERb_XSP1: Attagene TRANS-FACTORIAL Multi-Species (XSP1) HepG2 Assay for human Estrogen Receptor (ESR2) (AID 2283788). An outline of the steps:
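Multiplexed trans-activation in transfected HepG2: ERβ-Gal4 reporter transcripts after 24 h treatment, detected by RT-PCR plus capillary electrophoresis.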

Experiment [15] in a line: ATG_M_06_XSP1: Attagene TRANS-FACTORIAL Multi-Species (XSP1) HepG2 Assay for M06 Transcription Factor (Internal Marker) (AID 2283790). The essentials:
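This background-control readout tracks M06 reporter mRNA, measured by RT-PCR and capillary electrophoresis. HepG2 cells transiently carrying the GAL4-UAS reporter panel were dosed for 24 h with 3 nM 6-alpha-fluorotestosterone added for partial AR stimulation; increases were scored relative to DMSO.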

Experiment [16] is described as follows: ATG_M_61_XSP1: Attagene TRANS-FACTORIAL Multi-Species (XSP1) HepG2 Assay for M61 Transcription Factor (Internal Marker) (AID 2283797). The essentials: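 Background-control readout: reporter transcripts measured by RT-PCR and capillary electrophoresis 24 h after dosing transiently transfected HepG2 multi-reporter cells, with 3 nM 6-alpha-fluorotestosterone present. Fitted in the positive direction relative to DMSO.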

For experiment [17], the system named is zebrafish Estrogen Receptor (ESR2B), gene 317733. The experiment can be described thus: ATG_zfER2b_XSP1: Attagene TRANS-FACTORIAL Multi-Species (XSP1) HepG2 Assay for zebrafish Estrogen Receptor (ESR2B) (AID 2283773). An outline of the steps: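 Human hepatoma HepG2, transiently transfected with multi-reporter units; exogenous zebrafish ESR2B-Gal4 activity measured. Exposure 24 h alongside 3 nM 6-alpha-fluorotestosterone to partly stimulate AR.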

Experiment [18] concerns turtle Androgen Receptor (AR), gene 101947425. The experiment can be described thus: ATG_trAR_XSP1: Attagene TRANS-FACTORIAL Multi-Species (XSP1) HepG2 Assay for turtle Androgen Receptor (AR) (AID 2283786). An outline of the steps:
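Partial androgen stimulation is provided by 3 nM 6-alpha-fluorotestosterone in a multi-species trans-factorial panel expressing a turtle AR–GAL4 fusion in HepG2. After 24 h, reporter mRNA is measured by RT-PCR and capillary electrophoresis and fitted upward against DMSO.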

For experiment [19], the target named is GAL4 Transcription Factor (Internal Marker), GAL4 (gene 855828) (UniProt P04386). The experiment can be described thus: ATG_GAL4_XSP1: Attagene TRANS-FACTORIAL Multi-Species (XSP1) HepG2 Assay for GAL4 Transcription Factor (Internal Marker) (AID 2283789). The essentials: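 This background-control endpoint measures GAL4-driven reporter mRNA via RT-PCR and capillary electrophoresis of labelled fragments. Transiently transfected HepG2 cells were treated 24 h, with 3 nM 6-alpha-fluorotestosterone included, and gain-of-signal was fitted against DMSO.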
GAL4 Transcription Factor (Internal Marker), GAL4 (gene 855828), sequence (P04386 whole entry, looked up, the tested form may be a part): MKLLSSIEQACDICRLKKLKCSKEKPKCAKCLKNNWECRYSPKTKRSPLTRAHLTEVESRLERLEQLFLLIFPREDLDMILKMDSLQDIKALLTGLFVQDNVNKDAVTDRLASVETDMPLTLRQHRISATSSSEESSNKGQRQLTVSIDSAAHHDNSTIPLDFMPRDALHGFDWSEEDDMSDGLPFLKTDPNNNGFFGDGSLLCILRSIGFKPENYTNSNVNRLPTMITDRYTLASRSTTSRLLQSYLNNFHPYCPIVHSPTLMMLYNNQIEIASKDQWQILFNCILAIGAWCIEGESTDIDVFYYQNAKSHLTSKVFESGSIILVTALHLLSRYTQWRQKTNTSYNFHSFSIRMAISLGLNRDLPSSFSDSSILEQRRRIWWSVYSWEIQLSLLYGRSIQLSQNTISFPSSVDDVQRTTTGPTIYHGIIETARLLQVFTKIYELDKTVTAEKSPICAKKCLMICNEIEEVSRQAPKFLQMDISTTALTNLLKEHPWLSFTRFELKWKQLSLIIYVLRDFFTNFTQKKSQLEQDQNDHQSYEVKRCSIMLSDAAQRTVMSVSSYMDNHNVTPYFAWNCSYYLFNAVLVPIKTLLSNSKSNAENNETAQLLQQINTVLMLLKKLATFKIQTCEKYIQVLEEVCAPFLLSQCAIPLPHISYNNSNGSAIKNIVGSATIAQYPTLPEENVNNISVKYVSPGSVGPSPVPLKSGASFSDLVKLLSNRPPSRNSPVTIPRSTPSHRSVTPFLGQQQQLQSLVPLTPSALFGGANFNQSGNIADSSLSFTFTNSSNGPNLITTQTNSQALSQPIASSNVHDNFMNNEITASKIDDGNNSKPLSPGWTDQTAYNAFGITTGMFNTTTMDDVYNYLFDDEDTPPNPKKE

Results filed as inconclusive are left out. Activity calls are given as the source filed them. How the source made its calls: active means hit-call score of the fitted dose curve at least 0.9, where 1 is the maximum; inconclusive means response in the unintended direction; inactive means score below 0.9.

Estrogen receptor beta (Homo sapiens), sequence (Q92731 whole entry, looked up, the tested form may be a part): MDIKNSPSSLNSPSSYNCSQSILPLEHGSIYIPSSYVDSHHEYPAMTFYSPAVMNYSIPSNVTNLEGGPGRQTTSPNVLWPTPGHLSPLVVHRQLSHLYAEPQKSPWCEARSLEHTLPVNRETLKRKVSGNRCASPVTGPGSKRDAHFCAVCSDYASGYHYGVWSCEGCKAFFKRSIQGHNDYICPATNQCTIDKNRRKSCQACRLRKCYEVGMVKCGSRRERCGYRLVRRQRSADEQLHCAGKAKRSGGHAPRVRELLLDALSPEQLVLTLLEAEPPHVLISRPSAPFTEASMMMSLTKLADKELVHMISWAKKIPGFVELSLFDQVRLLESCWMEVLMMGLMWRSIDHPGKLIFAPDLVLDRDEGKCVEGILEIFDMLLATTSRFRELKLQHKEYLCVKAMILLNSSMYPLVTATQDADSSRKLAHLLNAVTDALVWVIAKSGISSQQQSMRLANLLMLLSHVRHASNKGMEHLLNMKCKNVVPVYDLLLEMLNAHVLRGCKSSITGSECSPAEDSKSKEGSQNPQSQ
zebrafish Estrogen Receptor (ESR1), esr1 (gene 259252), sequence (P57717 whole entry, looked up, the tested form may be a part): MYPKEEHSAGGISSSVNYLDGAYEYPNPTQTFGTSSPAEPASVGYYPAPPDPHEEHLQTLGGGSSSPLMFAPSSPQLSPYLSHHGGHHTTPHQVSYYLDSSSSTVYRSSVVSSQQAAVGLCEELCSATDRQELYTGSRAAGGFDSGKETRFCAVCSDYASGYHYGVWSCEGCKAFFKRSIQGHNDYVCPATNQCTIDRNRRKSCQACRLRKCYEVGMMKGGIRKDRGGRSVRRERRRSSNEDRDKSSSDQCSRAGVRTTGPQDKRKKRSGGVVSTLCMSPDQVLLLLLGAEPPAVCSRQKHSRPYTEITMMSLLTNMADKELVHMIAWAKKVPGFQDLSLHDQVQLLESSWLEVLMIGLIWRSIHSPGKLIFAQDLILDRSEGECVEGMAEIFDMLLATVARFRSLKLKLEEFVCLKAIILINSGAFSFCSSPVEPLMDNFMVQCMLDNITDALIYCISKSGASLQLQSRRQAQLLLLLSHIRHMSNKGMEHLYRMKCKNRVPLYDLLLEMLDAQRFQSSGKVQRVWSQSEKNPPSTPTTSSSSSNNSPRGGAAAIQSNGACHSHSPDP
Estrogen receptor (Homo sapiens), sequence (P03372 whole entry, looked up, the tested form may be a part): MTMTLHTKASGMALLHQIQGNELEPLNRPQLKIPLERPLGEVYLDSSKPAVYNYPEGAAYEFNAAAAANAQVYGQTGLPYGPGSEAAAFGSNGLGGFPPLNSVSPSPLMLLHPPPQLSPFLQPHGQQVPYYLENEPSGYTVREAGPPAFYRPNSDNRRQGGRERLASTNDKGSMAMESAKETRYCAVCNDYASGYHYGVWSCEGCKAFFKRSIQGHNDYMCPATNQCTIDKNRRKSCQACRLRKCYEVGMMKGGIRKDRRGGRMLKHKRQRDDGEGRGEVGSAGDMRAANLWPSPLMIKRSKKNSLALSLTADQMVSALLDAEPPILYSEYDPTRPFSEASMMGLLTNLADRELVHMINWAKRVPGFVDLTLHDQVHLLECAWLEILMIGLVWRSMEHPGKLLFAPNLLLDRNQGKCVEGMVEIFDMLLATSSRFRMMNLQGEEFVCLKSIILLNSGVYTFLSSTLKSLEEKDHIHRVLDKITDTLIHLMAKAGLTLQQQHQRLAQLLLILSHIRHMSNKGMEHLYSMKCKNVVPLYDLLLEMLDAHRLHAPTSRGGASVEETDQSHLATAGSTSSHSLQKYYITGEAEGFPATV

With `CCCC(=NOCC)C1=C(O)CC(CC(C)SCC)CC1=O` (stereo not drawn), in experiment [1], the half-maximal activity concentration (AC50) is 79.5 µM (active). The call in [2] and in [3] was inactive.

In the case of `CC(C)N1C(=O)c2ccccc2NS1(=O)=O`, the compound was called inactive in experiment [1], in [2] and in [3].

`CCOC(=O)C(C)OC(=O)c1cc(Oc2ccc(C(F)(F)F)cc2Cl)ccc1[N+](=O)[O-]` (stereo not drawn): the half-maximal activity concentration (AC50) is 74 µM (active) in [1] and 50 µM (active) in experiment [2].

Regarding `O=P(O)(O)CCCl`, the compound was called inactive in [1], in experiment [2] and in [3].

In the case of `N#Cc1c(Cl)cccc1Cl`, the compound was classed as inactive in experiment [1] and in experiment [2].

In the case of `CCSC(=O)N1CCCCCC1`, the compound was classed as inactive in experiment [1], in [2] and in experiment [3].

With `O=c1n(Cl)c(=O)n(Cl)c(=O)n1Cl`, the compound was classed as inactive in experiment [1] and in [2].

With `Nc1cnn(-c2ccccc2)c(=O)c1Cl`, the compound was classed as inactive in [1], in experiment [2] and in [3].

For `CC1(C)CCC(=Cc2ccc(Cl)cc2)C1(O)Cn1cncn1` (stereo not drawn), the result in experiment [4], in experiment [1], in [2], in experiment [6], in [7] and in [11] was inactive. Moreover, the outcome in experiment [12], in [15] and in experiment [16] was inactive. Also, the half-maximal activity concentration (AC50) in experiment [5] was 56.6 µM (active); in [8] it was 3.53 µM (active); in [9], 3.95 µM (active); in [10], 5.79 µM (active); in experiment [13], 13.1 µM (active); in experiment [14], 46.6 µM (active).

Turning to `Clc1nc(Cl)nc(Nc2ccccc2Cl)n1`, the result in [1] and in experiment [2] was inactive.

In the case of `CC1(C)C(C(=O)OC(C#N)c2cccc(Oc3ccccc3)c2)C1(C)C` (stereo not drawn), the AC50 is 50 µM (active) in experiment [1], 50 µM (active) in [2] and 89.4 µM (active) in [3].

As to `COC(=O)NC(=S)Nc1ccccc1NC(=S)NC(=O)OC`, the concentration at half-maximal activity (AC50) in experiment [1] was 18.3 µM (active); in [2] it was 21.6 µM (active).

In the case of `CN=C=S`, the compound was classed as inactive in experiment [1] and in experiment [2].

As to `CC1(C)C(C=C(Cl)Cl)C1C(=O)OC(C#N)c1cccc(Oc2ccccc2)c1` (stereo not drawn), the outcome in experiment [4], in experiment [2], in experiment [7], in experiment [8], in [10] and in experiment [18] was inactive. Also, the outcome in experiment [19] was inactive. The AC50 in experiment [17] was 72.5 µM (active); in experiment [5], 27.3 µM (active); in [1] it was 73.1 µM (active); in experiment [6] it was 2.24 µM (active); in experiment [9], 1.45 µM (active); in experiment [14] it was 66.8 µM (active).

One may read the AC50 as the midpoint of the concentration-response curve, whichever way the signal moves.

The record behind these values is PubChem BioAssay (EPA / NIEHS).
